Compound activity deposited in PubChem BioAssay by several laboratories.
A selection: hits, their analogues and other compounds. The true share with any hit is near 1.6%.
INS promoter inh – inhibitors of insulin promoter-driven GFP, primary screen, imaging, TRM-6 cells (human fetal islet line), eGFP reporter, cell count; reporter expression induced with tamoxifen; inhibition, % at 2 µM; 130,000 compounds, 0.9% hits; AID 1273, 2008;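 active = inhibition above the mean plus 3 SD, with well images judged a real hit on visual review, cut at about 60% in these data, passing the limit was not always enough; inconclusive = inhibition over the cutoff but images rejected on review; inactive = inhibition not above the cutoff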
Phagocytosis inh – inhibitors of macrophage phagocytosis, primary screen, imaging, J774A.1 cells, IgG beads. 110,000 compounds, 0.07% hits. AID 1029, 2008. J774A.1 macrophage IgG-bead phagocytosis. inhibition, % at 5 µM;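 active = inhibition above the mean of the plate negative controls plus 5 SD, cut at about 13% in these data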;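 note: phagocytic index as fraction of beads internalized from green versus red external bead signal; plate controls were DMSO negative control for no effect and cytochalasin-D positive control for full effect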
HUVEC tox TNFa – cytotoxicity in TNFa-stimulated HUVEC, primary screen, cytotoxicity control for VCAM1 expression modulator project, imaging, Hoechst nuclei count. HUVEC TNFalpha-stimulated, Hoechst cell count. cell count reduction, % at 2 µM. 93,000 compounds, 0.17% hits. AID 848, 2007;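 active = cell count reduction exceeding the screen mean by over 5 SD, scaled to untreated wells per plate, cut at about 78% in these data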;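 note: cells counted after 24 h of TNF alpha exposure following the 1 h pretreatment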
VCAM1 TNFa inh – inhibitors of TNFa-induced VCAM1 expression, primary screen, imaging, HUVEC, TNFa stimulus, immunofluorescence; 95,000 compounds, 0.48% hits; inhibition, % at 2 µM; HUVEC TNFa-induced VCAM-1 immunofluorescence, high-content imaging;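 active = inhibition above the batch mean plus 3 SD, with images confirmed as a hit by eye, cut at about 37% in these data; inconclusive = inhibition above that limit but hit not confirmed in images; inactive = inhibition not above that limit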;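 note: 0% = TNF-stimulated DMSO wells and 100% = unstimulated control wells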
F-actin modifier – modifiers of F-actin cytoskeleton organization, primary screen, imaging, HUVEC, phalloidin staining, high-content imaging; 91,000 compounds, 0.18% hits; inhibition, % at 2 µM; HUVEC TNFa F-actin phalloidin imaging;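 active = inhibition above the batch mean plus 3 SD and confirmed as a hit by visual image inspection, cut at about 30% in these data, passing the limit was not always enough; inconclusive = above the inhibition threshold but rejected on visual inspection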
E-sel TNF inh – E-selectin induction blockers in HUVEC – imaging, immunofluorescence, high content, primary screen | AID 1246, 2008 | HUVEC TNFa-induced E-selectin immunofluorescence | inhibition, % at 2 µM | 120,000 compounds, 0.71% hits;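 active = inhibition above the batch mean plus 3 SD, and confirmed as a hit on visual image review, cut at about 43% in these data; inconclusive = passes the inhibition cutoff but fails visual image review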;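 note: 0% = TNF-stimulated DMSO wells and 100% = unstimulated control wells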
The depositor's hits bear a star; u = inconclusive; x = not tested or not shown; [ ] = remark or other dose.

SMILES	INS promoter inh	Phagocytosis inh	HUVEC tox TNFa	VCAM1 TNFa inh	F-actin modifier	E-sel TNF inh
C(=N\Nc1ncnc2ccccc12)/c1ccccc1	78*	x	x	x	x	x
O=C(Nc1nccs1)c1nc(-c2ccccc2)n(-c2ccccc2)n1	x	0	-11	-7	-1	43*
O=C(O)C(=O)Cc1c[nH]c2ccccc12	41	x	x	x	x	x
N#CC1=C(N)C(C#N)(C#N)[C@H](c2ccncc2)[C@H]2CN(C(=O)OCc3ccccc3)CC=C12	x	x	x	x	x	96*
c1ccc(Nc2nc3ccccc3n3cnnc23)cc1	40	x	x	x	x	87*
CC(C)(C)NC(=O)c1ccc(COCC(F)(F)F)o1	69	-2	6	-15	-13	-10
N#CCCn1cc(/C=N/O)c(-c2ccc(-c3ccccc3)cc2)n1	x	0	0	36	0	x
COc1ccc(-c2cc3ccccc3oc2=O)cc1NC(=O)c1ccc(Br)o1	x	0	-30	8	-2	5
COc1ccc2nc(C)c3cc(C)oc3c2c1	90*	x	-13	1	5	-7
Cc1c(CN2CCC(CO)(CCOc3ccccc3)CC2)c(=O)n(-c2ccccc2)n1C	x	x	x	x	x	-6
CCOc1ccc2c(c1)-c1c(ssc1=S)C(C)(C)N2C(=O)c1ccco1	7	91*[artifact]	x	x	x	-20
O=C(CN1N=C(c2ccc(Cl)cc2)CCC1=O)NCCN1CCc2ccccc2C1	-81	-5	x	x	x	x
COc1ccccc1/C=C/C(=O)OCC(=O)Nc1cc(C(F)(F)F)ccc1N1CCOCC1	x	2	x	x	x	23
N#C/C(=C\c1cn[nH]c1-c1ccc(Cl)cc1)C(=O)NC1CC1	79*	-3	x	x	x	x
COc1cc2c(cc1OC)CN(C(=O)c1ccccc1C(=O)O)CC2	x	x	-4	8	21	12
O=C1C2CCCN2C(c2ccccc2)N1c1nccs1 (centres undefined)	x	3	-14	-8	3	85*
COc1ccc(COC(=O)Nc2cn(C)nc2C(F)(F)F)cc1	-12	x	x	x	x	x
N#Cc1c(N)nc(SCC(=O)NCc2ccc3c(c2)OCO3)c(C#N)c1-c1cccs1	x	-1	-17	1	60*	21
O=C1CC(c2ccccc2F)c2cc3c(cc2N1)CCC3 (centres undefined)	x	x	17	6	-47	-32
Cc1c(NC(=O)CC(=O)Nc2c(C)n(C)n(-c3ccccc3)c2=O)c(=O)n(-c2ccccc2)n1C	-36	2	-16	-6	6	x
CCN1C(=O)CSC1=NC12CC3CC(CC(C3)C1)C2	-57	-2	66	96*	-22	-2
CCOc1cc(C(=O)OCC(=O)c2c(C)[nH]c3ccccc23)ccc1OCC(=O)N1CCOCC1	x	-1	78	38	50*	-11
O=C(Nc1cccc(F)c1)c1ccc(CSc2ccccc2)o1	-20	-1	x	x	x	x
Cc1ccc(N/N=C/c2ccc(N3CCOCC3)cc2)cc1C	17	x	x	67*	26	-6
Cc1oc(-c2ccccc2F)nc1CN1CCC(C(=O)NC2CCCc3ccccc32)CC1 (centres undefined)	86*	-1	9	0	-14	-11
SMILES	INS promoter inh	Phagocytosis inh	HUVEC tox TNFa	VCAM1 TNFa inh	F-actin modifier	E-sel TNF inh
COc1cc(C(=O)OCCNC(=O)c2ccncc2)cc(OC)c1OC	x	-4	x	x	x	62*
Cc1ccc2nc(/C(C#N)=C\c3ccc([N+](=O)[O-])o3)[nH]c2c1	x	33*[fluoresces]	-4	23	13	0
CSCCCNC(=S)N(C)CC(=O)Nc1ccc(C)cc1	x	x	x	x	x	-6
Cc1nn(C)cc1CNC(=O)c1cnn2c1NC(c1ccc(Br)cc1)CC2C(F)(F)F (centres undefined)	19	0	x	x	x	x
Cc1c(Br)c([N+](=O)[O-])nn1CC(=O)Nc1sc2c(c1C(=O)OC(C)C)CCCC2	-9	3	-4	10	8	64*
CN1C(=O)CSC1=NC12CC3CC(CC(C3)C1)C2	-6	0	-12	26	12	-14
O=C1CC(c2ccccc2)n2nc(NC(=O)C3CCCO3)nc2N1 (centres undefined)	-10	0	-11	11	x	45*
CCCCOc1ccc(C2NC(=O)NC(C)=C2C(C)=O)cc1OCC (centres undefined)	41	x	x	x	x	x
CCC(CO)[n+]1c(C)cc(/C=C2\Sc3ccccc3N2Cc2ccccc2)cc1C (centres undefined)	x	-2	x	x	x	28
O=C(Nc1nnc(C2CC2)s1)c1ccc(Cl)c(S(=O)(=O)N2CCc3ccccc3C2)c1	60*	-12	x	x	x	9
CC1(C)COC(c2coc3ccccc3c2=O)OC1	100*	-6	x	x	x	34
CCOC(=O)c1[nH]c(C)c(C(=O)c2cc(F)ccc2F)c1C	70*	0	31	83*	-15	-9
Cc1csc(NC(=O)CSc2nnc(-c3ccc(S(=O)(=O)N4CCCC4)cc3)o2)n1	0	-1	73	73*	-26	x
CCCOC(=O)Nc1c(C)cccc1C(C)C	8	x	x	x	x	x
CCOC(=O)c1cnn(-c2nc3c(C)cccc3s2)c1C	-15	-1	90*	92*	36*	-30
COc1cccc(/C=C/C(=O)OCC(=O)Nc2cccc(S(=O)(=O)N(C)C)c2)c1	35	x	x	x	x	x
CC1CCCC(C)N1/N=C/c1ccccc1C(=O)O (centres undefined)	72*	x	x	x	x	x
CN(C)C(=O)CN(c1ccc2c(c1)OCO2)S(C)(=O)=O	71*	5	-37	5	10	-6
COc1cc(CC(=O)Oc2ccc3c(c2)OCO3)cc(OC)c1OC	38	-2	x	x	x	91*
Cc1ccc(N2CC(C(=O)O)CC2=O)cc1 (centres undefined)	44	x	x	x	x	x
Cc1nnc(-c2cnn(C)c2N)n1Cc1cccc(Cl)c1	89*	1	-36	-1	24	-20
O=c1c2c(n3nnnc3n1-c1ccccc1)-c1ccccc1CC21CCCC1	27	-2	-28	-3	-17	100*
CC(C)c1ccc(CNC(=O)C(=O)NCC2CCCO2)cc1 (centres undefined)	31	x	x	x	x	x
COC(=O)C1=C2SC(C)C(=O)N2C(N)=C(C#N)C1c1cc(OC)c(OC)c(OC)c1 (centres undefined)	x	0	-2	-6	20	23
N#C/C(=C\c1cn[nH]c1-c1ccccc1)C(=O)NC1CCCCCC1	-10	x	-6	-15	x	-25
